From PubChem BioAssay (EPA / NIEHS)
Activity calls are given as the source filed them. How the source made its calls: active means hit-call score of the fitted dose curve at least 0.9, where 1 is the maximum; inactive means score below 0.9.

Assay: ATG_CMV_CIS: Attagene CIS-FACTORIAL HepG2 Assay for human CMV (Internal Marker) (AID 2282928);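 further: endpoint acts as a background internal control marker rather than a target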
Conditions: HepG2 CMV promoter reporter, transcription factor profiling; actives raise or lower the signal
Description: ATG_CIS is a cell-based, multiplexed-readout assay that uses HepG2, a human liver cell line, with measurements taken at 24 hours after chemical dosing in a 24-well plate.ATG_CMV_CIS is one of 52 assay component(s) measured or calculated from the ATG_CIS assay. It is designed to make measurements of mRNA induction, a form of inducible reporter, as detected with fluorescence intensity signals by Reverse transcription polymerase chain reaction (RT-PCR) and Capillary electrophoresis technology.Data from the assay component ATG_CMV_CIS was analyzed into 1 assay endpoint. This assay endpoint, ATG_CMV_CIS, was analyzed with bidirectional fitting relative to DMSO as the negative control and baseline of activity. Using a type of inducible reporter, measures of mRNA for gain or loss-of-signal activity can be used to understand the background control at the transcription factor-level as they relate to the gene . Furthermore, this assay endpoint can be referred to as a secondary readout, because this assay has produced multiple assay endpoints where this one serves a background control function. To generalize the intended target to other relatable targets, this assay endpoint is annotated to the background measurement intended target family, where the subfamily is internal marker.
Human liver HepG2 cells are transiently transfected with multiple reporter transcription units (MRTUs) in 6-well plates using FuGene 6 reagent (Roche; 3 ml FuGene/1 mg DNA). The MRTU constructs are regulated by a cis-regulating element (promoter). […] A major difference between the CIS and TRANS system is that in CIS activities of endogenous TFs are measured, whereas the TRANS assay evaluates changes in activities of exogenous, chimeric NR-Gal4 proteins. […] At the end of 24 hour incubation, total RNA was isolated using TriZol reagent (Invitrogen). The isolated RNA is then reverse-transcribed using oligo(dT) primer and Mo-MLV reverse transcriptase (Invitrogen) with DNAse I (Ambion) treatment for 30 min. The one-tenth of the produced cDNA was amplified by PCR using Taq DNA polymerase (Invitrogen) and two reporter sequence-specific primers. The PCR products were fluorescently labeled by primer extension with 6-arboxyfluorescein (6-FAM) 5'-labeled reporter sequence-specific primer (2 min at 95 C, 20 s at 68 C and 10 min at 72 C) and these products were digested with 5U of HpaI (New England Biolabs) for 2h at 37 C. The fragments were purified using Qiaquick PCR columns (Qiagen), analyzed on an ABI 3130xL genetic analyzer (Applied Biosystems) with peak positions identified by using a set of X-rhodamine (ROX)-labeled MapMarker1000 molecular weight standards (BioVentures). The raw capillary electrophoresis data was processed using Attagraph software (Attagene).

Structure (SMILES)	outcome	AC50
N[C@H]1C(O)O[C@H](CO)[C@H](O)[C@@H]1O (stereo not given in full)	inactive	–
CCc1c(C(=O)O)c(=O)cnn1-c1ccc(Cl)cc1	inactive	–
O=C(Nc1cccc(C(F)(F)F)c1)c1cc(Br)cc(Br)c1O	–	160 µM (active)
C=C(C)C(=O)OCCO	inactive	–
C=CCOCC(O)CCl (stereo not given)	inactive	–
CCCCCCCOC(=O)CCC	inactive	–
CCCCCC/C=C/C=O	inactive	–
CC(C)(c1cc(Br)c(OCCO)c(Br)c1)c1cc(Br)c(OCCO)c(Br)c1	–	36.7 µM (active)
NCCCN1CCN(CCCN)CC1	inactive	–
CN(C)c1ccc(C(=N)c2ccc(N(C)C)cc2)cc1	inactive	–
C=CCOc1c(Br)cc(Br)cc1Br	–	35.1 µM (active)
Clc1nc2ccccc2s1	inactive	–
CNC(=S)NN	inactive	–
O=C(Oc1ccccc1)c1ccc2ccccc2c1O	inactive	–
OCCNCc1ccccc1	inactive	–
Cc1cccc(C(=O)O)c1	inactive	–
CCC(CC)C(=O)O	inactive	–
Cc1ccc(OC(=O)CC(C)C)cc1	inactive	–
O=c1c2ccccc2nnn1CCl	inactive	–
CCCCCCCC(C)=O	inactive	–

Structure (SMILES)	outcome	AC50
c1cc(C(c2ccc(OCC3CO3)cc2)C(c2ccc(OCC3CO3)cc2)c2ccc(OCC3CO3)cc2)ccc1OCC1CO1 (stereo not given)	–	64.3 µM (active)
CC(=O)c1ccc2c(c1)CCCC2	inactive	–
CC(C)(Oc1ccc(C2CC2(Cl)Cl)cc1)C(=O)O (stereo not given)	inactive	–
Cc1ccc(N/N=c2\c(=O)cc/c(=N/Nc3ccc(S(=O)(=O)O)cc3)c2=O)c(C)c1	inactive	–
C=CC(C)(C)C	inactive	–
CCCCCC(C)O (stereo not given)	inactive	–
NC(=O)OCC(COC(N)=O)c1ccccc1	inactive	–
CC1(C)S[C@@H]2[C@H](NC(=O)COc3ccccc3)C(=O)N2[C@H]1C(=O)O	inactive	–
CCC(Cc1ccccc1)(C(=O)c1ccc(N2CCOCC2)cc1)N(C)C (stereo not given)	inactive	–
NC(=O)c1ccccc1O	inactive	–
O=C1OC(=O)c2cc(Oc3ccc4c(c3)C(=O)OC4=O)ccc21	inactive	–
CCC(C)(C)C1CCCCC1OC(C)=O (stereo not given)	–	155 µM (active)
CC(C)(C)c1ccc(N)cc1	inactive	–
CC(=O)Nc1ccc2c(c1)Cc1cc(NC(C)=O)ccc1-2	inactive	–
CC(C)CCCCCOC(=O)CCS	inactive	–
CCO[Si](CCCN=C=O)(OCC)OCC	inactive	–
CCCCCCCCCCCCCCCC[N+](C)(C)CC	–	8.84 µM (active)
C=CC(=O)OCCOC(=O)C=C	–	27.2 µM (active)
C=C1C2CCC(C2)C1(C)C (stereo not given)	inactive	–
CCC(C)OC(=O)c1ccc(O)cc1 (stereo not given)	–	67.6 µM (active)
